Compound activity deposited in PubChem by National Center for Advancing Translational Sciences (NCATS).
The list is not random: actives were taken first. Their share in the collection is about 9.2%.
NPC1 promoter act = activators of NPC1 promoter | AID 485313 | Huh7 NPC1 promoter luciferase reporter, 24 h | Potency, µM (series often up to 9.22 µM), for inactives: at the highest dose activation, most hits filed as activators | hit rate 2.4% among 320,000; note: % of control where 0% means no effect; nearly all actives have a fitted effect of over 60% in size
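Quantitative HTS used a cell-based reporter: Huh7 cells stably bearing the NPC1 promoter upstream of luciferase were treated with compounds for 24 h, and promoter activation was read as luminescence.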
ELG1 DNA repair = blocks ELG1-dependent DNA repair in HEK293T cells; Potency, µM (doses to about 46.1 µM), inactives show at the highest dose activity change, negative = inhibition, hits mostly inhibitors; HEK293T ELG1-luciferase reporter, luminescence, 16 h; DNA damage induced by 5-fluorouridine; hit rate 2.3% among 330,000; AID 504467; note: % is set by controls: 0 for no effect and ±100 for the full control effect; nearly all actives have a fitted effect of over 55% in size
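Cells (2,000 per well) received 5-fluorouridine plus test compound or DMSO and were incubated 16 hr at 37 °C, 5% CO2. Luciferase activity was read by luminescence 30 min after ONE-Glo addition; signal suppression marked inhibition of damage-induced ELG1 function.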
SMN2 splice enh = enhancers of SMN2 splice variant expression | HEK293 SMN2-luciferase splicing reporter, luminescence, 30-36 h | Potency, µM (series often up to 46.1 µM), for the others: top-dose activity change, positive = activation, most hits filed as activators | hit rate 2.8% among 210,000; note: % of control where 0% means no effect; nearly all actives have a fitted effect of over 55% in size
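HEK293 cells carry an SMN2 […]–luciferase reporter in which exon 7 inclusion puts luciferase in frame. Cells were plated 10-12 h before compound addition, then incubated 30-36 h at 37C. ONE-Glo luminescence was read; sodium butyrate at 4.5 mM final served as control.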
Rab9 promoter act = Rab9 promoter activation; Huh7 Rab9 promoter-luciferase reporter, luminescence, 24 h; Potency, µM (top dose mostly 9.22 µM), without a hit: at the top dose activation, negative = inhibition, actives largely listed as activators; hit rate 2.8% among 320,000; note: % of control where 0% means no effect; nearly all actives have a fitted effect of over 60% in size
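Measured in stably transfected Huh7 cells bearing a Rab9 promoter–luciferase construct: 24 h compound treatment at 37 °C, followed by luminescence detection.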
ELG1 genotox = inducers of genotoxicity in HEK293T ELG1-luciferase cells; HEK293T ELG1-luciferase reporter, luminescence, 16 h; Potency, µM (titrated, usually from 46 µM), inactives show at the top dose activity change, positive = activation, hits mostly activators; hit rate 1.3% among 330,000; AID 504466; note: % of control where 0% means no effect; nearly all actives have a fitted effect of over 60% in size
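HEK293T cells expressing luciferase-tagged ELG1 were treated with compound or DMSO for 16 hr at 37°C. Luciferase activity was then read after 30 min with ONE-Glo at room temperature; rising signal flags genetic stress.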
FLuc modulator = firefly luciferase modulation, counter-screen for miR-21 project; hit rate 6.9% among 360,000; Potency, µM (top dose mostly 57.5 µM), inactives show at the highest dose activity change, negative = inhibition, usual class: inhibitors; P08659; AID 588342; purified FLuc, Km substrates, luminescence inhibition;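 note: plate controls were vehicle for no effect and reference inhibitor for full effect; nearly all actives have a fitted effect of over 55% in size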
Target sequence (P08659 whole entry, looked up): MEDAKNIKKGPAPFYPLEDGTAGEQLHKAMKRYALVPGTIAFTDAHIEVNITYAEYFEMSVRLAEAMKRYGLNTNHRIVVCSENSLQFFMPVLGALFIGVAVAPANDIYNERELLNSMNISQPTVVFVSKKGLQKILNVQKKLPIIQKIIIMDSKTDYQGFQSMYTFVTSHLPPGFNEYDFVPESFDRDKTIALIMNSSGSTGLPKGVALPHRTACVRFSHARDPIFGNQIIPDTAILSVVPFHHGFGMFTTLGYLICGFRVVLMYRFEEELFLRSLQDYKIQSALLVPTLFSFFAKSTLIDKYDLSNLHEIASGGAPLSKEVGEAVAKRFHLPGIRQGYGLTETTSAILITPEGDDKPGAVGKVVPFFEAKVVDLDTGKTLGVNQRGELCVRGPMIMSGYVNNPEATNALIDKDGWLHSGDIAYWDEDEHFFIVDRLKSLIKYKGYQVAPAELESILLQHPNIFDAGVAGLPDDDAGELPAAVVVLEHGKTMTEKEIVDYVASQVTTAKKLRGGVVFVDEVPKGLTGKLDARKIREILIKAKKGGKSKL
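Purified P. pyralis luciferase, 10 nM final, with Km-level 10 uM D-luciferin and 10 uM ATP in 50 mM Tris acetate pH 7.5, 10 mM Mg acetate, 0.01% Tween-20, 0.05% BSA; 6-point qHTS titration about 60 µM downward; luminescence read.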
Starred values were filed as active, the others as inactive; u = inconclusive; x = not tested or not shown; [ ] = remark or other dose. Calls come from the whole dose curve; as a rule, active = well fitted curve in the direction sought with a large enough effect; inconclusive = small, poorly fitted or top-dose-only effect, or another doubt; inactive = no such curve, though single readings can be large; an effect the other way counts as inactive or inconclusive. Potency is the fitted concentration of half-maximal effect.

SMILES	NPC1 promoter act	ELG1 DNA repair	SMN2 splice enh	Rab9 promoter act	ELG1 genotox	FLuc modulator
CC1CCCCN1c1nc(-c2ccc(C(C)(C)C)cc2)nc2ccccc12 (centres undefined)	x	x	383%	x	x	3.4µM*
Cc1c(NC(=O)c2cccc(NC(=O)COc3cccc(Br)c3)c2)c(=O)n(-c2ccccc2)n1C	x	23µM*	x	x	-11%	x
Cc1ccc(NC(=O)c2ccco2)cc1C	2.8µM*	u	16µM*	4µM*	u	9.5µM*
CCn1c(=O)cc(SCC(=O)N2CCN(c3cc(C)ccc3C)CC2)c2ccccc21	x	x	1%	x	x	-1%
Cc1ccc(-c2cc(C(=O)Nc3ccccn3)c3ccccc3n2)o1	-1%	u	3%	3%	-12%	11µM*
COc1ccc(OC)c(NC(=O)c2cccc(NC(=O)c3ccccc3)c2)c1	-1%	u	x	19%	-3%	17µM*
CC(CNC(=O)c1ccc(Cn2c(=O)c3cccn3c3cccnc32)cc1)c1ccccc1 (centres undefined)	x	x	x	x	x	2%
COc1ccc(COC(=O)c2ccc(C)c(S(=O)(=O)N3CCOCC3)c2)cc1F	-3%	18µM*	x	4%	-7%	-11%
CC1CCN(S(=O)(=O)c2ccc(C(=O)Nc3ccccc3-c3nc4ccccc4[nH]3)cc2)CC1	-10%	16µM*	14%	-1%	-9%	3%
COc1ccc(OCc2nnc(SCc3ccc(C(=O)O)cc3)o2)cc1	-6%	u	x	-1%	6%	-14%
COC(=O)c1ccc(NC(=O)C(=O)c2cccn2C)cc1	0.4µM*	u	0.89µM*	0.35µM*	u	1.9µM*
COc1ccc(NC(=O)n2ncc3cc(Cl)ccc32)cc1OC	u	u	x	3.5µM*	u	u
Cc1ccc(C)c(-c2csc(NC(=O)c3cnccn3)n2)c1	0%	u	-32%	-4%	8%	1%
Cc1ccc(-c2c(C)sc3ncn(CC(=O)N4CCOCC4)c(=O)c23)cc1C	-6%	2%	x	-3%	-2%	-1%
O=C(COC(=O)C1(c2cccc(F)c2)CCCC1)NCc1cccs1	-6%	4%	1%	-2%	-4%	-6%
Cc1cc(O)ccc1N/C=C/c1onc(C)c1[N+](=O)[O-]	3.2µM*	u	20µM*	2.5µM*	u	u
CCN(Cc1cnn(C)c1)C(=O)c1cc(COc2cc(C)c(Cl)c(C)c2)on1	1%	-19%	x	19%	4%	u
COc1ccccc1CCNC(=O)c1ccc(Br)s1	-3%	u	x	0%	12%	13µM*
Cc1cc(C)cc(C(=O)NCC(=O)OCC(=O)NC2CCCc3ccccc32)c1 (centres undefined)	x	3%	x	x	2%	x
COc1ccc(CCNC(=O)C(=O)NCC(c2cccs2)S(=O)(=O)c2ccc(F)cc2)cc1 (centres undefined)	x	x	x	x	x	1%
COc1ccc(-c2nc(-c3ccc4c(c3)OCO4)[nH]c2-c2ccc(OC)cc2)cc1	-12%	18µM*	-90%	-1%	-14%	-4%
Cc1cc(C(=O)CSc2ncccn2)c(C)n1-c1cccc(F)c1	3.5µM*	u	u	1.4µM*	10µM*	2.4µM*
CCN1CCN(c2ccc(NC(=O)c3ccc4c(c3)OCO4)cc2)CC1	u	u	16µM*	u	9.2µM*	17µM*
COc1ccc(S(=O)(=O)N(C)c2ccc(C(=O)Nc3cccnc3)cc2)cc1	10%	23µM*	x	-1%	-20%	2%
CCN(CC)S(=O)(=O)c1cccc(-c2cn3cc(C)ccc3n2)c1	12%	u	-29%	16%	u	4.8µM*
SMILES	NPC1 promoter act	ELG1 DNA repair	SMN2 splice enh	Rab9 promoter act	ELG1 genotox	FLuc modulator
C/C(=C\c1ccccc1)C(=O)n1nnc2ccccc21	-1%	u	-3%	8%	1%	19µM*
Cc1nc(Nc2ccccc2Cl)sc1C(=O)Nc1ccccc1	16%	5%	21%	-1%	8%	19µM*
CCc1ccc(NC(=O)Cn2c(=O)n(CCCC(=O)NCc3ccccc3OC)c(=O)c3ccccc32)cc1	x	x	6%	x	x	-2%
COc1ccc(N(CC(=O)N/N=C/c2ccc3c(c2)OCO3)S(=O)(=O)c2ccc(NC(C)=O)cc2)cc1	-1%	u	-7%	1%	-13%	-8%
CCOC(=O)Cc1csc(Nc2ccc(Cl)cc2)n1	2%	u	u	-4%	3%	u
O=C(N/N=C/c1ccncc1)c1cc2c(ccc3ccccc32)o1	0%	-4%	-10%	4%	3%	u
COc1ccc(NC(=O)c2scc(S(=O)(=O)C(C)C)c2N)cc1	2.5µM*	u	x	1.1µM*	u	6µM*
Clc1ccc(-c2nc3ccccn3c2CN2CCCCC2)cc1	1%	u	-5%	11%	10%	u
CC(C)n1c(=N)c(C(=O)NCc2cccnc2)cc2c(=O)n3ccccc3nc21	x	x	-1%	x	x	-4%
Cc1cccc(NC(=S)N2CCN(c3ccccc3F)CC2)c1C	-4%	-5%	x	4%	-3%	0%
Cc1ccc(NC(=O)Cn2c(=O)n(Cc3nc(C)no3)c(=O)c3ccccc32)c(Cl)c1	x	x	x	x	x	0%
Cc1cc(NC(=O)c2ccc3c(c2)OCO3)ccc1NC(=O)c1ccco1	12%	u	17%	12%	3%	21µM*
CCOc1ccc2oc(C(=O)NNC(=O)c3ccccc3O)c(C)c2c1	21%	16%	x	16%	u	11µM*
Cc1ccc2nc(NC(=O)c3ccco3)sc2c1	u	u	1.1µM*	0.79µM*	0.21µM*	0.27µM*
CC(C)(C)C(=O)Cn1c(=O)n(CCCCCC(=O)NCc2ccc3c(c2)OCO3)c(=O)c2sccc21	x	x	-14%	x	x	-16%
O=C(O)CCC(=O)Nc1ccc(C(=O)OCC(=O)c2ccc(Cl)cc2Cl)cc1	-6%	u	x	-8%	0%	13µM*
O=C(Cc1ccccc1)c1ccc2c(c1)OCCO2	2.5µM*	u	u	2.8µM*	18µM*	8.5µM*
Oc1[nH]c2ccc(Br)cc2c1N=NC(=S)Nc1ccc(F)cc1	-3%	u	x	-3%	-15%	5%
COC(=O)N/N=C/c1cn(Cc2ccccc2Cl)c2ccccc12	-4%	-14%	-62%	2%	-1%	1%
Cn1cccc1CC(=O)N/N=C/c1cccc2ccccc12	5%	-3%	8%	2%	1%	-2%
O=C(N/N=C/C=C/c1ccccc1)c1n[nH]c2c1CCC2	2%	u	-5%	-2%	u	-5%
O=C(COc1cccc2cccnc12)Nc1ccccc1	u	u	u	4µM*	11%	21µM*
CCC(C)Sc1ccc(-c2nc3ccc(C)cn3c2NCc2ccccc2)cc1 (centres undefined)	x	u	x	x	9%	x
Cc1cccc(OCCCC(=O)NNC(=O)c2ccccn2)c1	-2%	u	x	0%	7%	1%
COc1ccccc1C(=O)Nc1ccc(S(=O)(=O)Nc2nc(C)cc(C)n2)cc1	x	x	-4%	x	x	-15%
CC(CNC(=O)CCS(=O)(=O)c1ccc2c(c1)NC(=O)CO2)c1ccccc1 (centres undefined)	0%	0%	x	-2%	4%	3%
